The values below come from PubChem BioAssay AID493170 (National Center for Advancing Translational Sciences (NCATS), 2011).

Results filed as inconclusive are left out. Where a call stands in place of a potency, no number is given. The source made the active and inactive calls. Calls come from the whole dose curve; as a rule, active = well fitted inhibition curve with a large enough effect; inconclusive = small, poorly fitted or top-dose-only effect, or effect the other way; inactive = flat fitted curve, though single readings scatter.
Potency is the fitted concentration of half-maximal effect.

Chain of Ubiquitin carboxyl-terminal hydrolase 2 (Homo sapiens) (O75604 whole entry, looked up): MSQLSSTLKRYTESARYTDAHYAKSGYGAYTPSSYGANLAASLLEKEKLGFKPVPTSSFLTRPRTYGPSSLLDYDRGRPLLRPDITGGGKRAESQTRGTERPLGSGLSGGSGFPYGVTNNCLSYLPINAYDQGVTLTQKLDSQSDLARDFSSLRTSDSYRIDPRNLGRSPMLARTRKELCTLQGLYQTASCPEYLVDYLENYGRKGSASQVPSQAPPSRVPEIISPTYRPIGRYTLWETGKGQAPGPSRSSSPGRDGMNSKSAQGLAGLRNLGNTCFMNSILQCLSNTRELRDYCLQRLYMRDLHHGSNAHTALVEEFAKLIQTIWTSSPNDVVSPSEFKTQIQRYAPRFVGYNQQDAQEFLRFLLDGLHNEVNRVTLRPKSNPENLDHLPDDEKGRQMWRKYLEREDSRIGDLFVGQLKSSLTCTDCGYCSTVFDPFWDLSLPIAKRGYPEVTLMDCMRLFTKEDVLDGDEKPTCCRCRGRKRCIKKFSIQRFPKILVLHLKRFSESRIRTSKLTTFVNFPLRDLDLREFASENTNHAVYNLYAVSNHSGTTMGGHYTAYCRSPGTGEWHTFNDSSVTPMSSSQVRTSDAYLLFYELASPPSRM

The target in this assay is Ubiquitin carboxyl-terminal hydrolase 2 (Homo sapiens) (UniProt O75604). Put plainly: Ub-rhodamine 110 based assay for inhibitors Ubiquitin-specific Protease USP2a. Note: nearly all actives have a fitted effect of over 50% in size. The note with it: USP2a Ub-rhodamine110 cleavage, fluorescence; series mostly up to 38.3 µM. The procedure, abridged:
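Kinetic fluorescence (485/531 nm) read each minute over 7 min after adding Ub-Rhod110 (150 nM final) to USP2a (5 nM final). The enzyme had 30 min RT exposure to compounds beforehand in Tris pH 8.0 buffer with CaCl2, CHAPS and beta-ME.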
`CCOC(=O)c1[nH]c2ccc(OC)cc2c1NC(=O)CCN1CCCC(C)C1` (stereo not given): the Potency result is “inactive”.
In the case of `O=S(=O)(Nc1ccc(O)c(Sc2nc3ccccc3s2)c1)c1cccc2ccccc12`, the Potency is 10 µM (active).
With `O=C(O)c1cccc(-n2cccc2/C=C2/NC(=O)N(c3ccc(Cl)cc3)C2=O)c1` the figure was 4.47 µM (active); with `c1ccc(-c2ccccc2OCCCN2CCOCC2)cc1`, “inactive”.
Take `O=c1c2c3nc4ccccc4nc3n(Cc3ccccc3)c2ncn1Cc1ccco1`: the Potency was 11.2 µM (active).
In the case of `COc1ccc(CCNC(=O)Cc2cc(=O)[nH]c(=O)[nH]2)cc1OC`, the Potency entry was “inactive”.
For `C#CCOCCOCCOCCNc1nc(N2CCN(C(=O)CCCCCCCCCCNC(=O)[C@@H](CCC(=O)O)n3cc(CCCCCN)nn3)CC2)nc(N2CCN(C(=O)CCCCCCCCCCNC(=O)[C@H](CCCCN)n3cc(C[C@@H](C)CC)nn3)CC2)n1`, the Potency result was “inactive”.
On to `COc1ccc(/C=C(\NC(=O)c2ccc(OC)c(OC)c2)C(=O)N2CCN(C)CC2)cc1`, for which the Potency entry was “inactive”.
Turning to `CC1CCCCN1CCNC(=O)c1cnn2ccccc12` (stereo not given), the Potency entry was “inactive”.
With `O=[N+]([O-])c1ccc(Sc2nnnn2-c2ccccc2)c(Cl)c1`, the Potency entry is “inactive”.
With `CC(=O)c1c(N2CCCC2)[nH]c(-c2ccccc2)nc1=S` the entry was “inactive”; with `COc1ccc(NC(=O)CSc2nc(O)cc(=O)n2-c2ccc(OC)cc2)cc1`, 11.2 µM (active).
Regarding `Cc1nc2n(n1)CC(O)CS2` (stereo not given), the Potency entry is “inactive”.
On to `O=[N+]([O-])c1ccc2nc(C(O)C(O)c3nc4ccc([N+](=O)[O-])cc4[nH]3)[nH]c2c1` (stereo not given), for which the Potency was 11.2 µM (active).
`CC(C)C(=O)Nc1ccc(C(=O)N2CCCCCC2)cc1`: the Potency entry was “inactive”.
